According to the antibiotic and cytotoxicity screens of Wong et al. (2023):
Among all 39,000 compounds or so, about 3,300 (8.5%) were called active. This is one part of a sample in which actives are shown more often than they occur.

System: HepG2
Assay: cytotoxicity call (relative viability < 0.9)
Conditions: 10 µM

SMILES	cytotoxicity call
O=C(NCc1nc2ccccc2[nH]1)C1=C[C@H](c2ccc(C(F)(F)F)cc2)C[C@H](OCc2ccc(CO)cc2)O1	inactive
C[C@@H]1CCCCO[C@H](CN(C)CC2CC2)[C@H](C)CN([C@@H](C)CO)C(=O)c2cc(NC(=O)Nc3ccc(F)cc3)ccc2O1	inactive
C[C@H]1CN([C@@H](C)CO)C(=O)c2cccc(NC(=O)c3nc4ccccc4s3)c2O[C@@H]1CN(C)C(=O)Nc1cccc2ccccc12	inactive
C[C@@H]1CCCCO[C@@H](CN(C)C(=O)NC2CCCCC2)[C@H](C)CN([C@H](C)CO)C(=O)c2cc(NC(=O)C3CCCCC3)ccc2O1	inactive
O=C(O)c1cc(N=Nc2ccc(S(=O)(=O)Nc3ccccn3)cc2)ccc1O	inactive
O=C(C[C@H]1CC[C@H]2[C@@H](COC[C@H](O)CN2S(=O)(=O)c2ccc(F)cc2)O1)N[C@H]1CCN(Cc2ccccc2)C1	inactive
C[C@H](CO)N1C[C@H](C)[C@H](CN(C)C(=O)Nc2ccc(C(F)(F)F)cc2)Oc2c(NC(=O)NC3CCCCC3)cccc2C1=O	active
C[C@@H]1CCCCO[C@@H](CN(C)Cc2ccc(C(F)(F)F)cc2)[C@@H](C)CN([C@H](C)CO)C(=O)c2cc(NC(=O)CCCN(C)C)ccc2O1	inactive
C[C@H]1CN([C@@H](C)CO)C(=O)c2cc(NC(=O)Nc3ccc(C(F)(F)F)cc3)ccc2O[C@H]1CN(C)Cc1ccc(-c2ccccc2)cc1	active
C[C@@H]1CN([C@@H](C)CO)C(=O)c2cccc(NC(=O)Nc3cccc4ccccc34)c2O[C@@H]1CN(C)S(=O)(=O)c1cccs1	inactive
Nc1ccn([C@@H]2O[C@H](CO)[C@@H](O)C2(F)F)c(=O)n1	inactive
C[C@@H]1CCCCO[C@@H](CN(C)CC2CCCCC2)[C@@H](C)CN([C@@H](C)CO)C(=O)c2cc(NC(=O)Nc3cccc4ccccc34)ccc2O1	active
C[C@@H]1CCCCO[C@@H](CN(C)Cc2ccc(Cl)c(Cl)c2)[C@@H](C)CN([C@@H](C)CO)C(=O)c2cc(NS(=O)(=O)c3ccccc3)ccc2O1	inactive
O=C(CCCCCCC(=O)Nc1ccc([C@H]2C[C@H](c3ccccc3)O[C@H](c3cccc(Oc4ccccc4)c3)O2)cc1)NO	inactive
CO[C@@H]1CN(C)C(=O)c2ccc(NS(=O)(=O)c3cn(C)cn3)cc2OC[C@@H](C)N(CC2CC2)C[C@H]1C	inactive
CN(C)CCCCNC(=O)[C@@H]1C[C@@H]2C(=O)N[C@@H](CCCC[N+](C)(C)C)C(=O)N2[C@@H]1c1cccc(OCCO)c1	inactive
CCN1C[C@]23CN(C(=O)c4ccn[nH]4)C[C@@H](C[C@H]2S1(=O)=O)O3	inactive
COc1ccc(NC(=O)N(C)C[C@H]2Oc3ccc(NS(C)(=O)=O)cc3CC(=O)N([C@H](C)CO)C[C@H]2C)cc1	inactive
O=C(CC1CC1)NCc1cnc2n1CCNCC2	inactive
CCO[C@H]1OC(C(=O)N2CCN(Cc3ccccc3)CC2)=C[C@@H](c2cn(C(C)=O)c3ccccc23)[C@@H]1CCCOC(=O)NCCCCCC(=O)NO	inactive

SMILES	cytotoxicity call
NC(=O)NCC#Cc1ccc2c(c1)[C@]1(C(=O)N2)[C@H](C(=O)N2CCCCCCC2)[C@H]2C(=O)O[C@H](c3ccccc3)[C@H](c3ccccc3)N2[C@@H]1c1ccccc1OCCO	inactive
CN(C)CCCNC(=O)[C@@]1(Cc2ccccc2I)c2ccccc2C(=O)N(C2CCCCC2)[C@H]1c1ccc(CO)cc1	active
C[C@@H]1CCCCO[C@@H](CN(C)C(=O)c2ccccc2)[C@H](C)CN([C@H](C)CO)C(=O)c2cc(NS(=O)(=O)c3ccc(Cl)cc3)ccc2O1	inactive
C[C@H](CO)N1C[C@H](C)[C@@H](CN(C)S(=O)(=O)c2cn(C)cn2)Oc2cc(Br)ccc2S1(=O)=O	inactive
COc1ccc(C#Cc2ccc3c(c2)[C@@]2(C(=O)N3C(=O)N[C@@H](C)c3ccccc3)[C@H](c3ccc(OCCO)cc3)N3[C@H](c4ccccc4)[C@H](c4ccccc4)OC(=O)[C@H]3[C@@H]2C(=O)O)cc1	active
C[C@H](CO)N1C[C@H](C)[C@@H](CN(C)Cc2ccc(C(F)(F)F)cc2)OCCCC[C@H](C)Oc2ccc(NC(=O)CCCN(C)C)cc2C1=O	inactive
Cc1noc(C)c1NC(=O)N(C)C[C@@H]1OCCCC[C@H](C)Oc2ccc(NC(=O)CCC(F)(F)F)cc2C(=O)N([C@@H](C)CO)C[C@H]1C	inactive
COCC(=O)N1C[C@H](C)[C@H](OC)CN(C)C(=O)c2cc(NC(=O)c3ccc(OC)cc3)ccc2OC[C@H]1C	inactive
O=C(O)CCCN=C1NC(=O)CC(=O)N1	inactive
COc1ccc(COC[C@]23NC(=O)N[C@H](c4ccccc4O2)[C@H]3COC(=O)NCCCCCC(=O)NO)cc1	inactive
CO[C@@H]1CN(C)C(=O)c2ccc(NC(=O)Nc3ccccc3F)cc2OC[C@H](C)N(Cc2ccccc2C(=O)O)C[C@H]1C	inactive
Cl.Nc1ccn(C2OC(CO)C(O)C2(F)F)c(=O)n1 (stereo not drawn)	active
Cc1ccc(S(=O)(=O)Nc2ccc3c(c2)C(=O)N([C@H](C)CO)C[C@H](C)[C@@H](CN(C)Cc2ccc(Cl)c(Cl)c2)O3)cc1	active
COc1ccc(S(=O)(=O)N(C)C[C@H]2OCCCC[C@@H](C)Oc3ccc(NC(=O)Nc4ccc(C(F)(F)F)cc4)cc3C(=O)N([C@@H](C)CO)C[C@H]2C)cc1	active
C[C@H]1CCCCO[C@H](CN(C)S(=O)(=O)c2cccs2)[C@@H](C)CN([C@@H](C)CO)C(=O)c2cc(NS(=O)(=O)c3cn(C)cn3)ccc2O1	inactive
O=C(N/N=C/[C@H](O)[C@@H](O)[C@@H](O)[C@H](O)CO)c1ccccn1	inactive
Cc1ccc2c(c1)c1nc3ccccc3nc1n2Cc1ccccc1	inactive
O=C(C[C@H]1C[C@@H]2c3cc(NC(=O)NC4CCCC4)ccc3O[C@@H]2[C@@H](CO)O1)NCc1ccc(Oc2ccccc2)cc1	inactive
COc1ccc(S(=O)(=O)Nc2cccc3c2O[C@@H](CN(C)Cc2ccc(-c4ccccc4)cc2)[C@H](C)CN([C@H](C)CO)C3=O)cc1	inactive
C[C@@H]1CCCCO[C@H](CN(C)C(=O)Nc2ccc(F)cc2)[C@H](C)CN([C@@H](C)CO)C(=O)c2cc(NS(=O)(=O)c3ccc(F)cc3)ccc2O1	inactive
